{
  "source": "PubChem BioAssay (Tox21)",
  "note": "Inconclusive results are not listed. Where a call stands in place of a potency, no number is given. Some structures have more than one record in an assay (separate samples or runs), and their calls can disagree. Active and inactive are the calls of the source. Calls come from the whole dose curve. Potency is the fitted concentration of half-maximal effect.",
  "data": [
    {"biological_target": "5-hydroxytryptamine receptor 2A (Homo sapiens) (UniProt P28223)", "sequence (P28223 whole entry, looked up)": "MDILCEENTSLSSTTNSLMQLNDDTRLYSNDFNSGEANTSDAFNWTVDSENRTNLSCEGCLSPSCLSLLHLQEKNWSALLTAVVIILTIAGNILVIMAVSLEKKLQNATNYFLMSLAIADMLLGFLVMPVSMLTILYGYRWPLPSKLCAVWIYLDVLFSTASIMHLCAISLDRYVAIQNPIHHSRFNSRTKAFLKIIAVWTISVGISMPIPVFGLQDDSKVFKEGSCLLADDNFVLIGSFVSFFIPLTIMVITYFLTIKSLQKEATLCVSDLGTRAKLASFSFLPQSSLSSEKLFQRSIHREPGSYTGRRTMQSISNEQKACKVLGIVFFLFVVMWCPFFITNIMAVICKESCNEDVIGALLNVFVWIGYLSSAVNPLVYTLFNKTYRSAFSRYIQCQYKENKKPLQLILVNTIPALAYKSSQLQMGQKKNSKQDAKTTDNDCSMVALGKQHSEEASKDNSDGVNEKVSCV", "assay": "5-hydroxytryptamine receptor 2A (HTR2A) small molecule antagonists, cell-based qHTS assay (AID 1963586); note: nearly all actives have a fitted effect of over 45% in size", "conditions": "HTR2A-CHO cells, DOI-induced calcium flux, fluorescence; series mostly up to 61.5 µM", "text": "National Center for Advancing Translational Sciences [NCATS]\nDivision of Preclinical Innovation [DPI]\nU.S. Environmental Protection Agency [EPA]\nNational Institutes of Environmental Health Sciences [NIEHS]\nNational Toxicology Program [NTP]\nU.S. Food and Drug Administration [FDA]\nThe HTR2A receptor is a subtype of the 5-HT2 receptor that belongs to the serotonin receptor family and is a G protein-coupled receptor (GPCR). The HTR2A-CHO cell line stably expressing human 5-hydroxytryptamine receptor 2A (HTR2A) can be used for screening antagonists of interactions between 5-HT2 and its ligands. The HTR2A-CHO calcium flux assay is a homogeneous fluorescence-based assay for detecting the intracellular calcium level using FDSS kinetic plate reader system.\nTox21 Assay Protocol Summary:\nHTR2A-CHO cells were dispensed at 2000 cells/3uL/well in 1536-well black-clear bottom plates using a Multidrop Dispenser. After the assay plates were incubated at a 37 C/5% CO2 incubator for 18 h, 3 uL of Dye Loading Buffer was transferred to the assay plate by a Flying Reagent Dispenser. The assay plates were incubated at 37 C for 1h. For antagonist mode, 23 nL of compounds dissolved in DMSO, positive controls or DMSO only was transferred to the assay plate by a pin tool. After 5 min incubation at room temperature, 1.5 uL of 4-Iodo-2,5-dimethoxy-alpha-methylbenzeneethanamine hydrochloride (DOI) at 4nM was added to each well. The fluorescence intensity in the plates was measured using FDSS 7000EX kinetic plate reader for 3 min at 1 sec intervals.", "values": [
      {"smiles": "CCC(C)(C#N)N=NC(C)(C#N)CC", "note": "(stereo not given)", "Potency": "inactive"},
      {"smiles": "COc1cc(OC)nc(NC(=O)NS(=O)(=O)c2ncccc2C(=O)N(C)C)n1", "Potency": "inactive"},
      {"smiles": "C#CCOC(C(=O)OCCN(C)C)(c1ccccc1)c1ccccc1", "Potency": "inactive"},
      {"smiles": "COc1ccc(N)cc1N", "Potency": "inactive"},
      {"smiles": "O=C(O)CF", "Potency": "inactive"},
      {"smiles": "CCCCCCCCCl", "Potency": "inactive"},
      {"smiles": "CCC(=O)O[C@@H]1C=C2CCC3C(CCC4(C)C3CC[C@@H]4OC(=O)CC)C2CC1", "note": "(stereo not given in full)", "Potency": "inactive"},
      {"smiles": "O=[N+]([O-])c1ccc(Cl)c(Cl)c1", "Potency": "inactive"},
      {"smiles": "CCn1cc[n+](C)c1C", "Potency": "inactive"},
      {"smiles": "C=CC(=O)OCCCCCC(C)C", "Potency": "inactive"},
      {"smiles": "N#CCBr", "Potency": "inactive"},
      {"smiles": "CCC(C)(C)c1ccc(O)cc1", "Potency": "37.9 µM (active) and inactive"},
      {"smiles": "O=[N+]([O-])O", "Potency": "inactive"},
      {"smiles": "CCOc1cc(C=O)ccc1O", "Potency": "inactive"},
      {"smiles": "c1ccc(C2CO2)cc1", "note": "(stereo not given)", "Potency": "4.8 nM (active) and inactive"},
      {"smiles": "OCCSSCCO", "Potency": "inactive"},
      {"smiles": "CCCCN(CCCCO)N=O", "Potency": "inactive"},
      {"smiles": "O=c1oc2ccccc2c(O)c1C(CC(O)c1ccc(-c2ccc(Br)cc2)cc1)c1ccccc1", "note": "(stereo not given)", "Potency": "inactive"},
      {"smiles": "CC(C=O)Cc1ccc2c(c1)OCO2", "note": "(stereo not given)", "Potency": "inactive"},
      {"smiles": "O=C(O)c1ccccn1", "Potency": "inactive"},
      {"smiles": "CCOP(=O)(CN(CCO)CCO)OCC", "Potency": "inactive"},
      {"smiles": "OCCN(CCO)CCO", "Potency": "inactive"},
      {"smiles": "OCCOc1ccccc1", "Potency": "inactive"},
      {"smiles": "CC1(C)C(C=C(Cl)Cl)C1C(=O)OC(C#N)c1cccc(Oc2ccccc2)c1", "note": "(stereo not given)", "Potency": "inactive"},
      {"smiles": "ClC1C(Cl)C(Cl)C(Cl)C(Cl)C1Cl", "note": "(stereo not given)", "Potency": "inactive"},
      {"smiles": "CC[N+](CC)(CC)CC", "Potency": "inactive"},
      {"smiles": "[CH3][Sn]([CH3])([Cl])[Cl]", "Potency": "inactive"},
      {"smiles": "CCOP(=O)(OCC)OP(=O)(OCC)OCC", "Potency": "inactive"},
      {"smiles": "N#Cc1ccccc1Cl", "Potency": "inactive"},
      {"smiles": "O=C(NCO)NCO", "Potency": "inactive"},
      {"smiles": "COc1ccc(C=O)cc1OC", "Potency": "inactive"},
      {"smiles": "ClCCOCCCl", "Potency": "inactive"},
      {"smiles": "O=C(O)C(Cl)Br", "note": "(stereo not given)", "Potency": "inactive"},
      {"smiles": "S=c1[nH]c2ccccc2[nH]1", "Potency": "inactive"},
      {"smiles": "CC[N+]1(CC)CCC(OC(=O)C(O)(c2ccccc2)c2ccccc2)C1", "note": "(stereo not given)", "Potency": "inactive"},
      {"smiles": "Clc1cnc(Oc2ccc(Oc3ncc(Cl)cc3Cl)cc2)c(Cl)c1", "Potency": "inactive"},
      {"smiles": "Nc1ccc(Cl)cc1", "Potency": "inactive"},
      {"smiles": "CCCCCCCCCCCC#N", "Potency": "inactive"},
      {"smiles": "CC[N+](=O)[O-]", "Potency": "inactive"},
      {"smiles": "O=c1[nH]c(=O)[nH]c(=O)[nH]1", "Potency": "inactive"}
    ]}
  ]
}
